# From the supplement of paper PMC11417369
# ± gives the standard deviation of the averaged measurements. In all, about 25,000 sequences were measured (“ln(normalized median fluorescence intensity)”: median about 8.6, highest 2% from about 10 on). Many of the other results were omitted from the sample, so the highest values are more common in it than they were.
# System: PfAP2-EXP AP2 domain (GST-tagged)
# Assay: gcPBM binding intensity (ln(normalized median fluorescence intensity)); higher = stronger DNA binding
# Outline: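 An Agilent 4 × 180k array of primer-extended double-stranded 36-bp intergenic genomic probes, with negative controls, was incubated for 1 h with GST-tagged P. falciparum DNA-binding domains expressed in E. coli. Alexa488 anti-GST antibody detected bound protein, scanned at 488 nm. Binding intensity is the highest Masliner-normalised natural-log median intensity across replicate spots of either probe orientation.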
row,Sequence,gcPBM binding intensity (ln)
1,AAAAAAAACGGACACACACACATACAAAATATATAT [CACACA_site4910],8.7 ± 0.38
2,GTTATATATATATATATATATATATATATTTTTTTT [GTGCAC_negctrl_site597],8.84 ± 0.15
3,ATATAGTAAAATTATACACACATGAATTTTCCCATG [CACACA_site1770],8.48 ± 0.49
4,ATAATAATATTTCTATGTACTTATTTTATGTATTAG [XGTACX_site1747],8.51 ± 0.4
5,ATTTTACATATTTGCACACATATATTTATATACATA [CACACA_site854],8.89 ± 0.4
6,AAAATTAATAAATAAACACACATATATATATATATA [CACACA_site2598],10.1 ± 0.44
7,TCTGTGTTTTTGGGTACACACAAATAGCTTGTATAT [CACACA_site4002],8.72 ± 0.19
8,ATCAAAGATAAATTTACACACATATAAATATAAATA [CACACA_site7409],8.44 ± 0.56
9,AAAGCACCCAAGAATACACACAAATATTATAAAAAA [CACACA_site111],8.57 ± 0.58
10,ATAAAAATAAATAAATGTACATATATATATATATAT [XGTACX_site1277],10.1 ± 0.4
11,CACAGATATATACATACACACATATATACACATATA [CACACA_site6323],8.58 ± 0.38
12,ATACAACATATATATACACACATATAATAATAATAA [CACACA_site3367],8.62 ± 0.42
13,ATTATTTATATTATGGTGCATAATTTTGGGTTTCTT,8.86 ± 0.26
14,GGGGGGGGAGGGTGAATACACACGTAATAATCATAA [CACACA_site1716],10.8 ± 0.15
15,GACATAGTATTAAGTTGTACATATATAAAAATAAAT [XGTACX_site1583],8.65 ± 0.32
16,TATATATATATATATACATGCATATTTTTTATTTTT [TGCATGCA_site464],10.3 ± 0.31
17,AATATATTCCACATGTGTACATATATATATATATAT [XGTACX_site8006],10.3 ± 0.24
18,CATGTATTTTATATTACACACTAATATTATAGATAT [CACACA_site6819],8.27 ± 0.28
19,ATATATATATATTTATGTACATATTATTTATTCTTT [XGTACX_site6567],9.94 ± 0.17
20,TTTTATGATTGACACACACACAAAAAAAAAAAAAAA [CACACA_site7860],8.2 ± 0.43
21,TATATATATATATGTGCACACATAATAAAAAAAAAA [CACACA_site3830],10.32 ± 0.064
22,TAAACATAATAATATACACACATATATTGATATATA [CACACA_site2144],8.18 ± 0.43
23,TCATAACAACTTTGTGTGCACATAAAACATGTATAT,8.94 ± 0.3

row,Sequence,gcPBM binding intensity (ln)
1,AAATTTATAAAGAACACACACATATAAATATAAATA [CACACA_site6174],8.93 ± 0.49
2,ATGGGAATATAATTATGTACATATAAAAATTATAAA [XGTACX_site5336],8.62 ± 0.34
3,ATATAATATATTTTCACACATATTTTATGATGATAA [CACACA_site5614],8.3 ± 0.42
4,ATTTCCTGGCTACTGTGTACTGACCTCCAGACTGCT [XGTACX_site2005],8.81 ± 0.55
5,TTCATTATTATTAACATACACACGTGTTATATACAC [CACACA_site4112],8.66 ± 0.41
6,TACACATACAGACATACACACATACACATATACACA [CACACA_site6918],8.66 ± 0.38
7,TAAATAAAAAAACACACACACATATATATATATATA [CACACA_site2269],10.2 ± 0.25
8,CACAGACACGGACACACACACATATATAATATATAT [CACACA_site4495],8.84 ± 0.33
9,TACAAAAAAAAATAAAATACATATATATATATATAT [XGTACX_negctrl_site608],10.3 ± 0.18
10,CTTAAAAAAATATATTGTACATATATATATACAACT [XGTACX_site1281],8.33 ± 0.3
11,AAAAAAAAATTAAAATGTACACATAAAAAAAAAAAA [XGTACX_site794],8.64 ± 0.42
12,AATAAATAAATATATTGTACATATATATATATATAT [XGTACX_site8627],10.2 ± 0.4
13,ATAAAATTTTATATGGGTACATAATATAATATATAT [XGTACX_site8160],8.84 ± 0.41
14,ATATGTTTTTTTTTTTTTTTTTAATTTGTCATAAAT [CACACA_negctrl_site1208],8.35 ± 0.49
15,CATACACCCATACATACACACATACATACACCCATA [CACACA_site5124],8.67 ± 0.47
16,AATGTAAAATATATGTGTACATATGTTTATATATAT [XGTACX_site2216],8.71 ± 0.23
17,CTACATAAAAAAATATGTACATATATATATATATAT [XGTACX_site667],10 ± 0.46
18,TTTTTTTTTAGAAAAACATGCATGTCCTAAAAATAA [TGCATGCA_site684],8.89 ± 0.27
19,TTAAGATCCTAAAAAACACACAATTGTGAATAATAA [CACACA_site3872],8.69 ± 0.53
20,TATAAATAAATACATACACACACATACATATATATA [CACACA_site9024],8.71 ± 0.38
21,TCCTTTTTTAAAAGTTGTACATTATTGTTATTTGTT [XGTACX_site4686],8.65 ± 0.3
22,TTTTTATAACATAAAAGTACATATTTTTAATTTAAT [XGTACX_site4394],8.05 ± 0.4
23,GTAAGAAACGGACACACACACATATATATATATATA [CACACA_site4593],10.2 ± 0.23

row,Sequence,gcPBM binding intensity (ln)
1,TATATACATGCATATACACACATATATTTATTTATA [CACACA_site6327],8.7 ± 0.33
2,TTTTTTTTTTTTTCAAGTACATATATATATATATAA [XGTACX_site2098],8.44 ± 0.45
3,AAATAGAGAAATACAAGTACATATCAAACCAATCTA [XGTACX_site2756],8.52 ± 0.42
4,TTTTTTAAAATAATAGGTACACATAAAAAAAAAAAA [XGTACX_site2517],8.72 ± 0.67
5,ATAAATAAAACAAAATGTACAAATATTCATATATTC [XGTACX_site1307],8.49 ± 0.32
6,TATCATATAAAACATGCACACATATGTACTCTTATA [CACACA_site9249],8.77 ± 0.31
7,AAAAAAAGAAATAATAAAAAATATATATATATATAT [GTGCAC_negctrl_site702],10.1 ± 0.44
8,TAATATAATATATAGGTGCAATATTAACAAAAATTT,8.63 ± 0.085
9,ATACACTAGAAAATTTTATAGTATTATTAATGTTAA [GTGCAC_negctrl_site101],8.19 ± 0.42
10,TAAATTAATAAACAAGTGCATATATATATATATATA,10.2 ± 0.38
11,AAAAAAATGAAACACACACACACATATATATATATA [CACACA_site1043],10.1 ± 0.26
12,TTTAAAATTATAAGGATTAAAAAAAAAAAAAATAAA [CACACA_negctrl_site114],8.27 ± 0.45
13,AATATATATTTGTGTACACATTATATATATATATAT [CACACA_site6103],10 ± 0.35
14,AAAAAAAAAAAAAATACACACACATATATATATATA [CACACA_site8698],10.1 ± 0.26
15,CATATATATATATATTGTACAAGATTGTTTTTTTAT [XGTACX_site3913],8.76 ± 0.35
16,ATATATATATATATATGTACATACATATTGTTTGGT [XGTACX_site2284],10.3 ± 0.76
17,TTTTTTTTGTAGAATTGTACTTATAAAATATATATA [XGTACX_site2116],8.19 ± 0.34
18,CTTTAAACCCTGAACACACACAAATACACCCAAAAA [CACACA_site4297],8.81 ± 0.42
19,CCACTAATAAATATTACACACATATAGATTTATATT [CACACA_site7465],8.41 ± 0.44
20,ATTTATTTTCTGTGTACACATATGTTGGGTATTTTA [CACACA_site5902],9.14 ± 0.45
21,TAGATACATAAACACACACACACATACATATATACA [CACACA_site9139],8.68 ± 0.6
22,ATAATATAATATATATGTACACATCCTTTTTGTGTA [XGTACX_site2879],8.62 ± 0.4
23,GTTATATGTTATATATATATATATATATATATATAT [TGCATGCA_negctrl_site428],10.2 ± 0.65

row,Sequence,gcPBM binding intensity (ln)
1,TAAATAAATAAAAAAACACACATATAAATATAAATA [CACACA_site7815],8.56 ± 0.4
2,ATTCTTTATTATTCGCCACACACATATATATATATA [CACACA_site9009],10.2 ± 0.28
3,TGTTGTAAATATGTTTGTACATAAATATATTATTTA [XGTACX_site5442],8.38 ± 0.35
4,AAAAGGAACAGACACACACACATATATATATATATA [CACACA_site3587],10.3 ± 0.25
5,TTTAATATGTATTTTTTTTTTTTTTTTTTTTTTTTT [XGTACX_negctrl_site440],9.06 ± 0.085
6,AAAAAATAAATAAACATAAATAAATAAATAAATATA [XGTACX_negctrl_site340],8.49 ± 0.33
7,TTATACACAAAAAAAAAAATATATATATATATATAT [XGTACX_negctrl_site5],10.2 ± 0.61
8,TAAATAATATCTATCACACACGCATATATACATATA [CACACA_site2622],8.32 ± 0.44
9,ACAAAAAAATGAAAAGAAAAAGATATACCCCAATAT [CACACA_negctrl_site509],8.99 ± 0.8
10,AATAAAATACAAAAATGTACAAATATAATATACATA [XGTACX_site279],8.34 ± 0.28
11,TATATTTACTTATGAAGTACATATATATATATATAT [XGTACX_site5069],10.3 ± 0.21
12,CATATATACACATACACACACACACGGACACGCACA [CACACA_site6910],8.87 ± 0.53
13,AAATAAAAAGTAAAGCGTACAAATGATCAAATAATA [XGTACX_site7898],9.04 ± 0.53
14,CATATAATATAATTATGTACATATATAATAATATAC [XGTACX_site5278],8.47 ± 0.29
15,TAATTTTTATGAAGAAGTACAAAATCTACTATCATA [XGTACX_site4985],7.99 ± 0.38
16,CTAAAGTAAATTTAAGCACACACAACGAATTTTTAT [CACACA_site8599],8.65 ± 0.45
17,TACAAAAAAATAAATAATAAAAAAAAATATATATAA [XGTACX_negctrl_site344],8.38 ± 0.38
18,TACACAAGGGGAAAAATATATATATATATATATATA [TGCATGCA_negctrl_site217],10.2 ± 0.57
19,TATATATATATATGATGTACACATTTTATTATTTGT [XGTACX_site1147],9.94 ± 0.31
20,TACAGAAATTTATATATATATATATATATATATATA [XGTACX_negctrl_site209],9.95 ± 0.62
